Measurements as given in the supplement of paper PMC3414501.
Structures can show the parent of a compound that is named as a salt.

Test system: S. cerevisiae SK1 pCDA2-eGFP (USY613), sporulating
Assay: CDA2-GFP sporulation assay sensitivity score (z-score vs DMSO controls); higher = stronger inhibition of sporulation, active = hit call of the paper
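Also: active if sensitivity score above 5.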

CDA2-GFP sporulation assay sensitivity score, active:
O=C(CCCN1CCC(O)(c2ccc(Cl)cc2)CC1)c1ccc(F)cc1 [Haloperidol] (stock concentration (mM, diluted 1:100): 10) 8.19

CDA2-GFP sporulation assay sensitivity score, inactive:
CCN(CC)CC(=O)Nc1c(C)cccc1C [Lidocaine] (stock concentration (mM, diluted 1:100): 9.6) 0.09
CC(C)NCC(O)COc1ccc(COCCOC(C)C)cc1 (stereo not drawn) [Bisoprolol fumarate] (stock concentration (mM, diluted 1:100): 8.5) 0.16
CC(C)NCC(O)c1ccc(NS(C)(=O)=O)cc1 (stereo not drawn) [Sotalol hydrochloride] (stock concentration (mM, diluted 1:100): 8.8) -0.03
CCCN[C@H]1CCc2nc(N)sc2C1 [Pramipexole] (stock concentration (mM, diluted 1:100): 10) -1.03
O=C(O[C@@H]1C[C@@H]2C[C@H]3C[C@H](C1)N2CC3=O)c1c[nH]c2ccccc12 [Dolasetron mesylate] (stock concentration (mM, diluted 1:100): 10.4) -1
CC(CCCCC(=O)Nc1ccc(C(F)(F)F)cc1)NCCc1cnc[nH]1 (stereo not drawn) (stock concentration (mM, diluted 1:100): 10) 2.58

Test system: S. cerevisiae NKY1551 his4x/his4B, sporulating
Assay: HIS4 meiotic recombination assay sensitivity score (z-score vs DMSO controls); higher = stronger inhibition of sporulation/recombination, active = hit call of the paper

HIS4 meiotic recombination assay sensitivity score, active:
CNCC[C@@H](Oc1ccccc1C)c1ccccc1 [Atomexetine hydrochloride] (stock concentration (mM, diluted 1:100): 8.7) 10.1
Fc1ccc([C@@H]2CCNC[C@H]2COc2ccc3c(c2)OCO3)cc1 [Paroxetine] (stock concentration (mM, diluted 1:100): 8.8) 9.22
COC(=O)C1=C(C)NC(C)=C(C(=O)OC(C)C)C1c1cccc2nonc12 (stereo not drawn) [Isradipine] (stock concentration (mM, diluted 1:100): 9.9) 5.46
O=C(CCCN1CCC(O)(c2ccc(Cl)cc2)CC1)c1ccc(F)cc1 [Haloperidol] (stock concentration (mM, diluted 1:100): 10) 7.67

HIS4 meiotic recombination assay sensitivity score, inactive:
CC(C(O)c1ccc(O)cc1)N1CCC(Cc2ccccc2)CC1 (stereo not drawn) [Ifenprodil] (stock concentration (mM, diluted 1:100): 9.2) 4.63
Cc1nc2ccccn2c(=O)c1CCN1CCC(C(=O)c2ccc(F)cc2)CC1 [Pirenperone] (stock concentration (mM, diluted 1:100): 10) 2.21
CC(C)(C)NC(=O)[C@@H]1C[C@@H]2CCCC[C@@H]2CN1C[C@@H](O)[C@H](Cc1ccccc1)NC(=O)[C@H](CC(N)=O)NC(=O)c1ccc2ccccc2n1 [Saquinavir mesylate] (stock concentration (mM, diluted 1:100): 8.8) -1.67
OCc1cc(C(O)CNCCCCCCOCCCCc2ccccc2)ccc1O (stereo not drawn) [Salmeterol] (stock concentration (mM, diluted 1:100): 10) 0.79
CCCCC[C@H](O)/C=C/[C@H]1[C@H](O)CC(=O)[C@@H]1CCCCCCC(=O)O [Prostaglandin E1] (stock concentration (mM, diluted 1:100): 10) 1.5
C=CC1=C(C(=O)O)N2C(=O)[C@@H](NC(=O)/C(=N\O)c3csc(N)n3)[C@H]2SC1 [Cefdinir] (stock concentration (mM, diluted 1:100): 10) 0
CCC(C)n1ncn(-c2ccc(N3CCN(c4ccc(OCC5COC(Cn6cncn6)(c6ccc(Cl)cc6Cl)O5)cc4)CC3)cc2)c1=O (stereo not drawn) [Itraconazole] (stock concentration (mM, diluted 1:100): 10.1) -1.94
Nc1ccn([C@H]2CC[C@@H](CO)O2)c(=O)n1 [Zalcitabine] (stock concentration (mM, diluted 1:100): 10) -0.41
CC(C)(C)NCC(O)c1ccc(O)c(CO)c1 (stereo not drawn) [Salbutamol sulfate] (stock concentration (mM, diluted 1:100): 9.7) -0.65
CC(=O)NC[C@H]1CN(c2ccc(N3CCOCC3)c(F)c2)C(=O)O1 [Linezolide] (stock concentration (mM, diluted 1:100): 10) -0.83
CC(=O)OCC(CCn1cnc2cnc(N)nc21)COC(C)=O [Famciclovir] (stock concentration (mM, diluted 1:100): 10) -0.43
Cc1ncc([N+](=O)[O-])n1CC(C)O (stereo not drawn) [Secnidazole] (stock concentration (mM, diluted 1:100): 10) 0.68
CC1=Nc2ccc(Cl)cc2S(=O)(=O)N1 [Diazoxide] (stock concentration (mM, diluted 1:100): 10) -1.19
CC(C)(C)C(O)/C=C/c1ccc2c(c1)OCO2 (stereo not drawn) [Stiripentol] (stock concentration (mM, diluted 1:100): 10) 1.81
O=c1c(-c2ccccc2)c1-c1ccccc1 [Diphenylcyclopropenone] (stock concentration (mM, diluted 1:100): 10) -0.87
COCCCOc1ccnc(C[S+]([O-])c2nc3ccccc3[nH]2)c1C (stereo not drawn) [Rabeprazole] (stock concentration (mM, diluted 1:100): 10.6) 3.07
COC(=O)C1=C(C)NC(C)=C(C(=O)OC)C1c1ccccc1[N+](=O)[O-] [Nifedipine] (stock concentration (mM, diluted 1:100): 10.7) 1.3
CC(C)[C@H]1CC[C@H](C(=O)N[C@H](Cc2ccccc2)C(=O)O)CC1 [Nateglinide] (stock concentration (mM, diluted 1:100): 10) -0.37
C[C@@H]1CN(CCCn2c3ccccc3c3ccccc32)C[C@H](C)N1 [Rimcazole] (stock concentration (mM, diluted 1:100): 10.1) -2.16
COc1ccc(CC(C)NCC(O)c2ccc(O)c(NC=O)c2)cc1 (stereo not drawn) [Formoterol fumarate dihydrate] (stock concentration (mM, diluted 1:100): 7) -1.68
CN1C(=O)CC[C@H]1c1cccnc1 [Cotinine] (stock concentration (mM, diluted 1:100): 10) -1.15
O=c1c(O[C@@H]2O[C@H](CO)[C@H](O)[C@H](O)[C@H]2O)c(-c2ccc(O)c(O)c2)oc2cc(O)cc(O)c12 [Hyperoside] (stock concentration (mM, diluted 1:100): 8.8) 0.06
COc1cc2nc(N(C)CCCNC(=O)C3CCCO3)nc(N)c2cc1OC (stereo not drawn) [Alfuzosin] (stock concentration (mM, diluted 1:100): 10) -0.29
Cc1c(O)c(=O)ccn1C [Deferiprone] (stock concentration (mM, diluted 1:100): 10) -0.12
CC12CC3CC(C)(C1)CC(N)(C3)C2 [Memantine hydrochloride] (stock concentration (mM, diluted 1:100): 8.3) 1.61
CC(=O)SCC(Cc1ccccc1)C(=O)NCC(=O)OCc1ccccc1 (stereo not drawn) [Acetorphan] (stock concentration (mM, diluted 1:100): 10) 1.65
CCN(CC)CC(=O)Nc1c(C)cccc1C [Lidocaine] (stock concentration (mM, diluted 1:100): 9.6) -2.75
CC(C)NCC(O)COc1ccc(COCCOC(C)C)cc1 (stereo not drawn) [Bisoprolol fumarate] (stock concentration (mM, diluted 1:100): 8.5) -0.11
CC(C)NCC(O)c1ccc(NS(C)(=O)=O)cc1 (stereo not drawn) [Sotalol hydrochloride] (stock concentration (mM, diluted 1:100): 8.8) -0.43
CCCN[C@H]1CCc2nc(N)sc2C1 [Pramipexole] (stock concentration (mM, diluted 1:100): 10) -2.92
O=C(O[C@@H]1C[C@@H]2C[C@H]3C[C@H](C1)N2CC3=O)c1c[nH]c2ccccc12 [Dolasetron mesylate] (stock concentration (mM, diluted 1:100): 10.4) -3.34
CC(CCCCC(=O)Nc1ccc(C(F)(F)F)cc1)NCCc1cnc[nH]1 (stereo not drawn) (stock concentration (mM, diluted 1:100): 10) -0.79
